Records with an inconclusive call do not appear. Active and inactive are the calls of the source. The calls were made as follows: active = hit-call score of the fitted dose curve at least 0.9, where 1 is the maximum; inconclusive = response in the unintended direction; inactive = score below 0.9.
test system: not listed separately; assay: ATG_GAL4_TRANS: Attagene TRANS-FACTORIAL HepG2 Assay for GAL4 (Internal Marker) (AID 2282976); conditions: HepG2 Attagene TRANS GAL4 internal marker reporter
Method in brief: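 HepG2 cells transiently transfected with multiplexed GAL4-UAS reporter constructs were dosed for 24 h. Reporter mRNA was measured by RT-PCR, 6-FAM primer extension, HpaI digestion and capillary electrophoresis, and gain of signal was fitted relative to DMSO.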

| Structure (SMILES) | outcome |
| --- | --- |
| C[C@]12CCC(=O)C=C1CC[C@@H]1[C@@H]2CC[C@@]2(C)[C@H]1CC[C@]2(C)O | inactive |
| c1cc2ccc3cccc4ccc(c1)c2c34 | inactive |
| Cc1ccccc1O | inactive |
| CCC(=O)O[C@H]1CC[C@H]2[C@@H]3CCC4=CC(=O)CC[C@]4(C)[C@H]3CC[C@]12C | inactive |
| CC(C)(c1ccccc1)c1ccc(O)cc1 | inactive |
| O=C(O)C(F)(F)C(F)(F)C(F)(F)C(F)(F)C(F)(F)C(F)(F)C(F)(F)C(F)(F)C(F)(F)F | inactive |
| Clc1ccc(C(c2ccccc2Cl)C(Cl)(Cl)Cl)cc1 (stereo not drawn) | inactive |
| N#Cc1ccc(N(CC(N)=O)CC(F)(F)F)cc1C(F)(F)F | inactive |
| Cc1ccccc1[N+](=O)[O-] | inactive |
| CCOC(=O)C(O)(c1ccc(Cl)cc1)c1ccc(Cl)cc1 | inactive |
| Sc1ccccc1 | inactive |
| Clc1ccc(Cl)cc1 | inactive |
| CN(C)CCO | inactive |
| Cc1cc(-c2ccc(N)c(C)c2)ccc1N | inactive |
| CC(C)C(=O)OCC(C)(C)C(OC(=O)C(C)C)C(C)C (stereo not drawn) | inactive |
| CC(c1ccc(O)cc1)(c1ccc(O)cc1)c1ccc(O)cc1 | inactive |
| Oc1ccc(C(c2ccc(O)cc2)(C(F)(F)F)C(F)(F)F)cc1 | inactive |
| O=S(=O)(O)C(F)(F)C(F)(F)C(F)(F)C(F)(F)C(F)(F)C(F)(F)F | inactive |
| Nc1ccc(-c2ccc(N)cc2)cc1 | inactive |

target: Estrogen-related receptor gamma (Homo sapiens) (UniProt P62508); assay: ATG_ERRg_TRANS: Attagene TRANS-FACTORIAL HepG2 Assay for human Estrogen-Related Receptor gamma (ERRg) (AID 2282977); conditions: HepG2 Attagene TRANS reporter, ERRg transactivation;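 also: hits increase reporter signal over DMSO so potencies reflect activators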
Sequence (P62508 whole entry, looked up, the tested form may be a part): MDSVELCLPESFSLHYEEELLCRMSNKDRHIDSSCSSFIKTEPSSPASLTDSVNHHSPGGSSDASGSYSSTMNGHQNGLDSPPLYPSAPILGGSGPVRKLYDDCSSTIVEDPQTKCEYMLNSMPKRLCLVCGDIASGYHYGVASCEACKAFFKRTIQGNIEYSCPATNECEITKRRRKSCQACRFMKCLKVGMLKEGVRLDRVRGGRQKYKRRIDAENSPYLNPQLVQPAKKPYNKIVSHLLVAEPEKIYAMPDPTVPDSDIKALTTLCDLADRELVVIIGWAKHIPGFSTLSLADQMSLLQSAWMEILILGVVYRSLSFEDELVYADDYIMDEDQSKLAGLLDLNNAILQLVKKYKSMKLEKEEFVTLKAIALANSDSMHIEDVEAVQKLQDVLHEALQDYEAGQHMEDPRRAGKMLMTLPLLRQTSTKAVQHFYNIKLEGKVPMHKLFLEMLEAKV
Method in brief: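 HepG2 cells transiently transfected with multiplexed GAL4-UAS reporter units driven by chimeric NR-Gal4 proteins; 24 h exposure. Reporter mRNA quantified by RT-PCR, fluorescent labelling, HpaI digestion and capillary electrophoresis; gain of signal vs DMSO.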

| Structure (SMILES) | outcome |
| --- | --- |
| CCC(C)c1cc([N+](=O)[O-])cc([N+](=O)[O-])c1O (stereo not drawn) | inactive |
| ClC(Cl)=C(c1ccc(Cl)cc1)c1ccc(Cl)cc1 | inactive |
| O=C(O)C(F)(F)C(F)(F)C(F)(F)C(F)(F)C(F)(F)C(F)(F)C(F)(F)C(F)(F)C(F)(F)F | inactive |
| OCC(O)CO | inactive |
| Clc1ccc(C(c2ccccc2Cl)C(Cl)(Cl)Cl)cc1 (stereo not drawn) | inactive |
| CN(C)CCO | inactive |
| CC(C)(O)C(=O)Nc1ccc([N+](=O)[O-])c(C(F)(F)F)c1 | inactive |
| ClC1=C(Cl)[C@]2(Cl)[C@@H]3[C@H]4C[C@H]([C@@H]5O[C@H]45)[C@@H]3[C@@]1(Cl)C2(Cl)Cl | inactive |

target: Glucocorticoid receptor (Homo sapiens) (UniProt P04150); assay: ATG_GR_TRANS: Attagene TRANS-FACTORIAL HepG2 Assay for human Glucocorticoid Receptor (GR) (AID 2282978); conditions: HepG2 Attagene TRANS GR reporter, mRNA transcription;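 also: activators score as hits since higher reporter transcript over DMSO is fitted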
Sequence (P04150 whole entry, looked up, the tested form may be a part): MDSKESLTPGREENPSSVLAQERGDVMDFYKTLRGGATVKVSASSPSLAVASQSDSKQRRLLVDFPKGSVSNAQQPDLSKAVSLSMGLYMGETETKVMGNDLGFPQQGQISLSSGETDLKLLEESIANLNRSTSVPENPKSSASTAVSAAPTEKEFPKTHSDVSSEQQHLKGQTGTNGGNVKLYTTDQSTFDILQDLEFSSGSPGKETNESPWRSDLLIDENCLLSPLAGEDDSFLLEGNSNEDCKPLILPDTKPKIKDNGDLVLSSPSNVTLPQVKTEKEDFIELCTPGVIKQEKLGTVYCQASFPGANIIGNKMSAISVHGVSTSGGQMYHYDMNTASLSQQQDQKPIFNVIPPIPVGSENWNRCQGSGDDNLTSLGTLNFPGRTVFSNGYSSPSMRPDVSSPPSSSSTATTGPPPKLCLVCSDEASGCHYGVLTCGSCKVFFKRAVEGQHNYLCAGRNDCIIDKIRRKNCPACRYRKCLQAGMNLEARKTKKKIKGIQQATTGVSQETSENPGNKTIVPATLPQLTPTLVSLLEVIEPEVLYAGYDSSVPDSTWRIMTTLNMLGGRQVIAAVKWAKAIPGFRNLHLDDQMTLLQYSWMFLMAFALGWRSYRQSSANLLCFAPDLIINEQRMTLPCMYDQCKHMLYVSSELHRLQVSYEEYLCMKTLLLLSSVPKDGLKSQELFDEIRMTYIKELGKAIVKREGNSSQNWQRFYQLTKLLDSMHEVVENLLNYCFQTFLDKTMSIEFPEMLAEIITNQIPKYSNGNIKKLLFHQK
Method in brief: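 Readout is reporter transcript from a chimeric GR-Gal4 acting on GAL4-UAS in transfected human HepG2 liver cells after 24 h exposure, quantified by RT-PCR and capillary electrophoresis. Activation fitted upward against DMSO.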

| Structure (SMILES) | outcome |
| --- | --- |
| C[C@]12CCC(=O)C=C1CC[C@@H]1[C@@H]2CC[C@@]2(C)[C@H]1CC[C@]2(C)O | inactive |
| CCC(C)c1cc([N+](=O)[O-])cc([N+](=O)[O-])c1O (stereo not drawn) | inactive |
| Cc1ccccc1O | inactive |
| CCC(=O)O[C@H]1CC[C@H]2[C@@H]3CCC4=CC(=O)CC[C@]4(C)[C@H]3CC[C@]12C | inactive |
| CC(C)(c1ccccc1)c1ccc(O)cc1 | inactive |
| ClC(Cl)=C(c1ccc(Cl)cc1)c1ccc(Cl)cc1 | inactive |
| O=C(O)C(F)(F)C(F)(F)C(F)(F)C(F)(F)C(F)(F)C(F)(F)C(F)(F)C(F)(F)C(F)(F)F | inactive |
| OCC(O)CO | inactive |
| Oc1c(Cl)c(Cl)c(Cl)c(Cl)c1Cl | inactive |
| Clc1ccc(C(c2ccccc2Cl)C(Cl)(Cl)Cl)cc1 (stereo not drawn) | inactive |
| CCOC(=O)C(O)(c1ccc(Cl)cc1)c1ccc(Cl)cc1 | inactive |
| Sc1ccccc1 | inactive |
| Clc1ccc(Cl)cc1 | inactive |
| CN(C)CCO | inactive |
| O=C(O)C(F)(F)C(F)(F)C(F)(F)C(F)(F)C(F)(F)C(F)(F)C(F)(F)C(F)(F)F | inactive |
| CC(c1ccc(O)cc1)(c1ccc(O)cc1)c1ccc(O)cc1 | inactive |
| COc1ccc(O)c(C(C)(C)C)c1 | inactive |
| Oc1ccc(C(c2ccc(O)cc2)(C(F)(F)F)C(F)(F)F)cc1 | inactive |
| O=S(=O)(O)C(F)(F)C(F)(F)C(F)(F)C(F)(F)C(F)(F)C(F)(F)F | inactive |
| ClC1=C(Cl)[C@]2(Cl)[C@@H]3[C@H]4C[C@H]([C@@H]5O[C@H]45)[C@@H]3[C@@]1(Cl)C2(Cl)Cl | inactive |
| Nc1ccc(-c2ccc(N)cc2)cc1 | inactive |

From PubChem BioAssay (EPA / NIEHS)
